Results from PubChem BioAssay (NCI).
About 83,000 compounds went through this panel and 20% of them were active in at least one assay; those are over-represented in the sample as a whole.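 For each line, cells grew in 96-well plates with the test compound present at a single concentration for 48 hours.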 Calls of active or inactive are those of the source. The calls were made as follows: active = growth percent below 10; inactive = the rest.

tested on: KM12 colon; experiment: NCI-60 one-dose screen, 48 h (100 = growth as untreated, 0 = no growth, -100 = all killed); details: 100 µM

Row | SMILES | growth
1 | CCN(Cc1ccccc1)c1ccc(/C=C2\COc3ccccc3C2=O)cc1 | 21.8% (inactive)
2 | CC(=O)/C=C/c1ccc(OCc2ccc(C(C)(C)C)cc2)cc1 | 32.1% (inactive)
3 | CC(=O)/C=C/c1ccc(N(CCO)Cc2ccc(C(C)(C)C)cc2)cc1 | -78.2% (active)
4 | O=C(/C=C/c1cccc(Oc2ccc(Cl)cc2)c1)c1ccccc1 | -76.8% (active)
5 | COc1ccc(C(=O)/C=C/c2ccc(OCc3cccc(C(F)(F)F)c3)c(OC)c2)cc1OC | 12.4% (inactive)
6 | CC(=O)/C=C/c1ccc(OCc2ccc(Cl)cc2)cc1 | 35.3% (inactive)
7 | COc1ccc(C(=O)/C=C/c2ccc(OCc3ccc(Cl)cc3)cc2)cc1OC | 21.4% (inactive)
8 | CC(=O)/C=C/c1ccc(N(C)Cc2ccc(C(C)(C)C)cc2)cc1 | -45.7% (active)
